Assay results from PubChem BioAssay (NCATS).
Inconclusive results are not listed. Entries that show only a call come without a potency. The source made the active and inactive calls. Calls come from the whole dose curve; as a rule, active = well fitted inhibition curve with a large enough effect; inconclusive = small, poorly fitted or top-dose-only effect; inactive = flat fitted curve, though single readings scatter.

system: CP325; assay: qHTS profiling for inhibitors of Plasmodium falciparum proliferation (AID 504749); note: nearly all actives have a fitted effect of over 60% in size; details: P. falciparum in erythrocytes, SYBR Green DNA, 72 h; series mostly up to 28.7 µM
Outline: (§1)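 SYBR Green fluorescence of parasite DNA, read after lysis and overnight dark incubation, measured growth over 72 h in erythrocyte culture at 0.3% parasitemia and 2.5% hematocrit. Data normalised to DMSO and 0.29 uM artemisinin, with plate-drift correction.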
Potency is the fitted concentration of half-maximal effect.

SMILES | Potency
CCN(CCO)CCCC(C)Nc1ccnc2cc(Cl)ccc12 (configuration not stated) | inactive
Cc1nc2n(c(=O)c1CCN1CCC(c3noc4cc(F)ccc34)CC1)CCCC2 | inactive
C=C(c1ccc(C(=O)O)cc1)c1cc2c(cc1C)C(C)(C)CCC2(C)C | inactive
Cc1cccc(C)c1OCC(=O)N[C@@H](Cc1ccccc1)[C@@H](O)C[C@H](Cc1ccccc1)NC(=O)[C@H](C(C)C)N1CCCNC1=O | 13.5 µM (active)
CC(C)c1ccc2oc3nc(N)c(C(=O)O)cc3c(=O)c2c1 | inactive
CCCCC(CC)COC(=O)C(C#N)=C(c1ccccc1)c1ccccc1 (configuration not stated) | inactive
Cc1nc(Nc2ncc(C(=O)Nc3c(C)cccc3Cl)s2)cc(N2CCN(CCO)CC2)n1 | inactive
COc1ccc(C2(C#N)CCC(C(=O)O)CC2)cc1OC1CCCC1 (configuration not stated) | inactive
COCCCOc1ccnc(CS(=O)c2nc3ccccc3[nH]2)c1C (configuration not stated) | inactive
Cc1cc(=O)oc2cc(O)ccc12 | inactive
Clc1ccc(C(Cn2ccnc2)OCc2ccsc2Cl)c(Cl)c1 (configuration not stated) | 12 µM (active)
Cc1cc(C2CCCCC2)n(O)c(=O)c1 | 5.73 µM (active)
CCCCCCCCCCCCCCCCCCCCCCO | inactive
O=C(NCCO[N+](=O)[O-])c1cccnc1 | inactive
O=C1CCc2ccc(OCCCCN3CCN(c4cccc(Cl)c4Cl)CC3)cc2N1 | inactive
COc1ccc2cc([C@H](C)C(=O)O)ccc2c1 | inactive

system: CP329; assay: as above; details: P. falciparum in erythrocytes, SYBR Green DNA, 72 h; series mostly up to 28.7 µM
Outline: as §1

SMILES | Potency
CCN(CCO)CCCC(C)Nc1ccnc2cc(Cl)ccc12 (configuration not stated) | inactive
Cc1nc2n(c(=O)c1CCN1CCC(c3noc4cc(F)ccc34)CC1)CCCC2 | inactive
C=C(c1ccc(C(=O)O)cc1)c1cc2c(cc1C)C(C)(C)CCC2(C)C | inactive
Cc1cccc(C)c1OCC(=O)N[C@@H](Cc1ccccc1)[C@@H](O)C[C@H](Cc1ccccc1)NC(=O)[C@H](C(C)C)N1CCCNC1=O | 12 µM (active)
NNc1nncc2ccccc12 | inactive
CC(C)c1ccc2oc3nc(N)c(C(=O)O)cc3c(=O)c2c1 | inactive
CCCCC(CC)COC(=O)C(C#N)=C(c1ccccc1)c1ccccc1 (configuration not stated) | inactive
Cc1nc(Nc2ncc(C(=O)Nc3c(C)cccc3Cl)s2)cc(N2CCN(CCO)CC2)n1 | inactive
O=C(OC1C[C@H]2CC[C@@H](C1)[N+]21CCCC1)C(O)(c1ccccc1)c1ccccc1 (some centres not stated) | 4.78 µM (active)
COc1ccc(C2(C#N)CCC(C(=O)O)CC2)cc1OC1CCCC1 (configuration not stated) | inactive
CN1CCC(=C2c3ccccc3CCc3sccc32)CC1 | inactive
COCCCOc1ccnc(CS(=O)c2nc3ccccc3[nH]2)c1C (configuration not stated) | inactive
Cc1cc(=O)oc2cc(O)ccc12 | inactive
Clc1ccc(C(Cn2ccnc2)OCc2ccsc2Cl)c(Cl)c1 (configuration not stated) | 13.5 µM (active)
CNC[C@@H](O)[C@@H](O)[C@H](O)[C@H](O)CO | inactive
CCCCCCCCCCCCCCCCCCCCCCO | inactive
O=C(NCCO[N+](=O)[O-])c1cccnc1 | inactive
CN(c1nccc(=O)[nH]1)C1CCN(c2nc3ccccc3n2Cc2ccc(F)cc2)CC1 | inactive
O=C1CCc2ccc(OCCCCN3CCN(c4cccc(Cl)c4Cl)CC3)cc2N1 | inactive
COc1ccc2cc([C@H](C)C(=O)O)ccc2c1 | inactive
Cc1cc(=O)c2c(O)c3c(O)cc(=O)c4c3c3c(cc(O)c1c23)C(C)(C)C=4O | 2.13 µM (active)
